According to the supplement of paper PMC11417369:
Over roughly 25,000 sequences, “ln(normalized median fluorescence intensity)” has its median near 9.7; the highest 2% begin near 11. The entries come from a sample that favours the highest values as a whole.

System: PfAP2-HC AP2 domain (GST-tagged)
Experiment: gcPBM binding intensity (ln(normalized median fluorescence intensity)); higher = stronger DNA binding
Outline: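 In this array assay, P. falciparum DNA-binding domains with a GST tag, expressed in E. coli, were applied for 1 h to primer-extended double-stranded 36-bp intergenic genomic probes and negative controls on an Agilent 4 × 180k array. Bound protein was visualised with Alexa488 anti-GST antibody at 488 nm. Binding intensity is the highest Masliner-normalised natural-log median intensity across replicate spots of either probe orientation.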

Sequence | gcPBM binding intensity (ln)
ACATAGATCATAGGTTGTACGAAGGTATCCTTTATT [XGTACX_site694] | 9.65
ATATCTTATGTTATCACACACACACGCACAAAACAG [CACACA_site6800] | 10.3
TATATATTAAAACACACACACATATATATATATATA [CACACA_site3787] | 10.1
AATATATACACATGCGCACACACAAGTGGGAAATTT [CACACA_site8527] | 10.2
AAAAAAAAAAGAACCCGTACATAAATAATATATATA [XGTACX_site164] | 9.73
AATATATAGAGAGATATGCACACTGTATGAATGCAC [CACACA_site2677] | 9.78
AGACAGCGCACAAACACACAAACACCCACCCACATA [CACACA_site451] | 11.3
ATCGGTAATATTAACACACACATTTATTTATATTTA [CACACA_site6638] | 10.1
TAATATATAACGTGCACACACACATTTACGTATGAA [CACACA_site1832] | 10
ATATATAACGGGCACACACACATTTACGTATGAATA [CACACA_site1833] | 11.1
AAATAATTTACTTAATGTACATATATATATATATAT [XGTACX_site8594] | 9.78
TTAAACTTGAAACACACACACACACCGATATAAAAA [CACACA_site4578] | 10.5
ATATATCCAAATAGATTACATATATATATATAGATA [TGCATGCA_negctrl_site277] | 9.5
TTTATTTATTAATACACACACACACCCAGACAAAAT [CACACA_site4292] | 11.3
AAAAATAAAAGGTGTGCACACAAAAATATATATATA [CACACA_site8507] | 10.5
ATTAAATAAAAAAACACACACATATATACCTATATA [CACACA_site5837] | 11
ATAGATATAACATATGCATGTAAAATATAACCACTC [TGCATGCA_site60] | 9.97
TTTTTTAAAAAAGTTTTCTGTATTTATATATATATA [CACACA_negctrl_site31] | 9.48
AATAAATATAGGTACACACACAAATATGTACATATC [CACACA_site6976] | 10.2
ATTTTTTTTATTTTTTCAATATATATATATATATAT [CACACA_negctrl_site1444] | 9.74
TGTATATTTGATTCATGTACATATTTTATTTTAACT [XGTACX_site5169] | 9.72
TATACAGATAAATACACACACACATATATATATATA [CACACA_site4845] | 11.2
TCAATAATAAAAAACACACACAAAAAAAAATAATTA [CACACA_site2798] | 10.2
ATATATATATATATAACACACGCAAAAAAATTAAAT [CACACA_site8395] | 10.1
TTAATAACAAAATAAACACACATATATAAATACACA [CACACA_site6849] | 10.5
